Compounds with a hit are over-represented: about 7.6% of the library has one in this group of screens.
SW480 rerep = inducers of DNA re-replication in SW480 colon cancer cells; SW480 DNA re-replication, Hoechst DNA content imaging, 48 h; Potency, µM (top dose mostly 46.1 µM), inactives show at the highest dose re-replication activation, most hits filed as activators; 340,000 compounds, 1.8% hits; further: potency means the concentration at half of the fitted maximal effect; % of control where 0% means no effect; nearly all actives have a fitted effect of over 55% in size
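Treated cells incubate 48 hr (37 C, 5% CO2), are stained 40 min with Hoechst, and nuclear fluorescence is enumerated; a rise in nuclei with high DNA signal marks re-replication.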
KB-3-1 tox = kills parental KB-3-1 adenocarcinoma cells; KB-3-1 viability, CellTiter-Glo ATP luminescence, 72 h; Potency, µM (series often up to 46.1 µM), most hits filed as cytotoxic; 400,000 compounds, 1.4% hits; AID 1347075; further: potency means the concentration at half of the fitted maximal effect; on the % scale 0 is the no-effect control and ±100 the full control effect; nearly all actives have a fitted effect of over 60% in size
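Parental KB-3-1 viability, qHTS format: 72 h compound exposure, 37 °C; CellTiter-Glo; media-only wells and DMSO plates as controls; concentration-effect fits on corrected data.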
KB-V1 cytotox = KB-V1 MDR subline cytotoxicity; KB-V1 MDR cells viability, CellTiter-Glo, 72 h; Potency, µM (titrated, usually from 46.1 µM), most hits filed as cytotoxic; 400,000 compounds, 3.4% hits; AID 1347076; further: potency means the concentration at half of the fitted maximal effect; on the % scale 0 is the no-effect control and ±100 the full control effect; nearly all actives have a fitted effect of over 60% in size
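Cytotoxicity toward P-gp-expressing KB-V1 cells was determined as loss of CellTiter-Glo luminescence after 72 h at 37 degrees C. Compounds were tested in quantitative HTS format across a concentration range, with curves fitted to normalized data.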
MCF10A rerep = DNA re-replication induction in MCF 10a cells | Potency, µM (highest dose often 46.1 µM), without a hit: at the top dose activity, positive = re-replication, hits mostly activators | MCF 10A DNA re-replication, Hoechst nuclear intensity, 48 h | 350,000 compounds, 2.9% hits; further: potency means the concentration at half of the fitted maximal effect; % of control where 0% means no effect; nearly all actives have a fitted effect of over 50% in size
KCNH2 3.1 inh = inhibitors of human KCNH2 3.1 potassium channel isoform | activity change, % (tested at about 1.8 µM) | U2OS KCNH2 3.1, thallium flux FluxOr; active compounds read low | 340,000 compounds, 0.95% hits;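 active means maximum activity change below -70%; inconclusive means maximum activity change from -70% to -50%; inactive means maximum activity change above -50%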;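 further: thallium influx rate constant from kinetic fluorescence after stimulation buffer; on the % scale 0 is the no-effect control and ±100 the full control effect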
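Channel expression came from 3.1 mutant virus (1.77 x 10^8 /mL) applied to suspended U2OS cells for 4 h. Flux was tracked with FluxOr dye plus Red40 quencher, and kinetic rate constants normalized to controls.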
KCNH2 WT inh = inhibitors of human wildtype KCNH2 potassium channel. Q12809. U2OS, BacMam KCNH2, thallium flux FluxOr; active compounds read low. activity change, % at 1.84 µM. 340,000 compounds, 0.37% hits;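 active means maximum activity change below -70%; inconclusive means maximum activity change between -70% and -50%; inactive means maximum activity change above -50%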; further: on the % scale 0 is the no-effect control and ±100 the full control effect
Target sequence (Q12809 whole entry, looked up): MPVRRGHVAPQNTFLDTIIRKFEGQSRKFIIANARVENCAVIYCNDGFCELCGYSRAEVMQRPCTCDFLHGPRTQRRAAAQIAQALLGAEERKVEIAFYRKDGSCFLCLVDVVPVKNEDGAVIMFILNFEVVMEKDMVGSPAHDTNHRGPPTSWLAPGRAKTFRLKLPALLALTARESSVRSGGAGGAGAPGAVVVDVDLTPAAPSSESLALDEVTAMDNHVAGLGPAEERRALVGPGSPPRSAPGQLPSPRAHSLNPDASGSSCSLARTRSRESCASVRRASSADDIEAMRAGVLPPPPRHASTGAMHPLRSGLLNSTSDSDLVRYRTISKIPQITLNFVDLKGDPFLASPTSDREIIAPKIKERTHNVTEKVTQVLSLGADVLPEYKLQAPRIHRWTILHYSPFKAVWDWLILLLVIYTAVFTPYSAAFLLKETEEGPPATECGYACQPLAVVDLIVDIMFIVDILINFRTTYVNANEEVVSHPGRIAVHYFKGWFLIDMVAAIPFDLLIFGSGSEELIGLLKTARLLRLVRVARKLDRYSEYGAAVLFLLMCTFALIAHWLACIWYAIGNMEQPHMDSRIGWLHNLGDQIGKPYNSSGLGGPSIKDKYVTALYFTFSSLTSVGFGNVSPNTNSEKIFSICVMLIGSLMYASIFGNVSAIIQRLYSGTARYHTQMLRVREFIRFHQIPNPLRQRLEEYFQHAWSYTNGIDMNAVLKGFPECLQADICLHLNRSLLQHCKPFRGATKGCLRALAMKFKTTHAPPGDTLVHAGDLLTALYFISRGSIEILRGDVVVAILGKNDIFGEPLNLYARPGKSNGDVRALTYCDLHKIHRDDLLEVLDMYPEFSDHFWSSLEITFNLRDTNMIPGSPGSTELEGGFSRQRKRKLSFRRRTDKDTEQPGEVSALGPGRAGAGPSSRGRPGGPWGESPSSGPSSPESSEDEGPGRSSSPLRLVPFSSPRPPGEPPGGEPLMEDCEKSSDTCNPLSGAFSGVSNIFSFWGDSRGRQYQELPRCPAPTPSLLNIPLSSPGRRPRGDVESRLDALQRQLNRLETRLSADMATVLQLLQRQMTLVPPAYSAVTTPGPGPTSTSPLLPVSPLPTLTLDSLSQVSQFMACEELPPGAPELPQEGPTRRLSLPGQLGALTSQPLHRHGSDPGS
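U2OS cells were transduced with wild-type KCNH2 virus (2.03 x 10^8 / mL) for 4 h at room temperature, then cultured overnight at 37 C. Thallium flux was read with FluxOr dye. Rate constants were normalized to DMSO controls.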
Active calls of the source: *; i = inactive; ? = inconclusive; / = not tested or not shown; [ ] = dose if it differs, or a comment. Unless noted, the call rests on the fitted dose curve; in most records, active means well fitted curve in the direction sought with a large enough effect; inconclusive means small, poorly fitted or top-dose-only effect, or another doubt; inactive means no such curve, though single readings can be large; an effect the other way counts as inactive or inconclusive.

SMILES	SW480 rerep	KB-3-1 tox	KB-V1 cytotox	MCF10A rerep	KCNH2 3.1 inh	KCNH2 WT inh
Brc1ccc(CNc2ccc3ncccc3c2)cc1	-5%	?	?	15µM*	-6	-20
COc1cc(C(=O)N/N=C/c2ccc(OC)c(CN3CCN(c4ccc(F)cc4)CC3)c2)ccc1O	-94%	i	i	?	-105*	/
CCCCN(CC)C(=O)Cc1ccccc1OC	1%	i	?	14%	2	-4
CCCCOc1ccc(NC2=NC3(CCCCC3)N=C(N)N2)cc1	4%	15µM*	i	?	7	8
O=C(Nc1nc2ccccc2n1CCN1CCOCC1)c1ccc(COc2ccccc2Br)o1	?	?	?	?	-3	8
COc1ccc(-c2nnc(CSc3nnc(-c4ccncc4)n3C3CCCCC3)o2)cc1OC	-3%	i	13µM*	12%	-1	-11
Cc1ccc(NC(=O)COc2ccccc2)cc1Cl	0%	i	i	?	18	-14
CN(C)C(=O)CSc1nc2ccccc2n1Cc1ccccc1	12%	i	?	4%	18	7
CC(C)CC(NC(=O)OC(C)(C)C)c1cn([C@@H](Cc2ccc(O)cc2)C(=O)N2CCN(C(=O)OC(C)(C)C)CC2)nn1 (stereo partly specified)	1%	i	i	7%	-12	-1
CNC(=O)COC(=O)c1ccc([N+](=O)[O-])cc1Cl	-6%	i	i	-8%	25	-1
COc1ccc(S(=O)(=O)NC(=O)C2(C)CCN2C(=O)C2(c3ccccc3)CCCC2)cc1 (stereo unspecified)	/	i	i	/	/	/
Cc1ccc2nc(-c3ccccc3)c(Cc3ccsc3)n2c1	/	?	21µM*	/	/	/
COc1ccc(N2Cc3ccccc3/C2=N\C(=O)Nc2ccccc2)cc1	-9%	i	i	7%	-2	2
Cc1[nH]n(-c2ccccc2)c(=O)c1C(=O)c1ccccc1	-136%	?	?	?	10	0
Cc1ccc(C(=O)NCCc2nnc3ccc(NCc4ccc5c(c4)OCO5)nn23)cc1	-23%	i	i	-5%	/	0
COc1ccc(-c2cc(NC(C)=O)c3ncc(-c4ccc(OC)c(OC)c4)n3c2)cc1OC	/	?	12µM*	/	/	/
CCOC(=O)C1=C(C)NC2=C(C(=O)C(C(=O)OCC)C(c3ccco3)C2)C1c1ccccn1 (stereo unspecified)	6.5µM*	i	i	373%[0.0737 µM]	-7	4
Cc1ccc(-n2cc(CN3CCN(c4ccccn4)CC3)c(-c3ccc(F)cc3)n2)cc1	?	?	?	18µM*	?	13
CCNC(=S)N=Nc1c(O)[nH]c2ccc(C(C)C)cc12	-2%	i	3.7µM*	18%	-13	-5
Cc1ccc2c(CC(=O)Nc3ccc(N4CCN(C)CC4)cc3C)coc2c1	?	?	?	?	-83*	31
Cc1ccc(CCNC(=O)c2c[nH]c3ccc(S(=O)(=O)Nc4cccc(C(F)(F)F)c4)cc3c2=O)cc1	/	13µM*	i	/	/	/
O=C(O)C1CCN(c2nc(-c3ccccc3)c3cc(Br)ccc3n2)CC1	1%	i	i	23µM*	7	-13
Cn1cc(CNCc2cn(C)nc2-c2ccc(C3CCCCC3)cc2)cn1	?	?	i	?	13	27
C=CCn1c(SCc2ccc(C(=O)Nc3nccs3)cc2)nnc1-c1ccc(C)c(Cl)c1	?	?	5.2µM*	10µM*	-19	-8
CC1CCCN(CCOc2ccc3ccccc3c2Br)C1 (stereo unspecified)	-7%	?	?	15µM*	3	28
SMILES	SW480 rerep	KB-3-1 tox	KB-V1 cytotox	MCF10A rerep	KCNH2 3.1 inh	KCNH2 WT inh
NC(=O)c1sc2nc(N3CCOCC3)c3c(c2c1N)CCCC3	-3%	i	?	?	6	-7
COc1ccc(CCNC(=O)c2coc(=O)c(Br)c2)cc1	?	?	i	5.8µM*	0	-17
Cc1ccc(NC(=O)/C(=C/c2cccc([N+](=O)[O-])c2)NC(=O)C2CCCCC2)cc1	-4%	i	i	5%	-79*	19
CC(C)CC(c1nnnn1Cc1ccco1)N1CCN(c2cccc(Cl)c2)CC1 (stereo unspecified)	?	10µM*	?	?	11	11
CCCCC(=O)NC(c1ccc(C(C)C)cc1)c1ccc2cccnc2c1O (stereo unspecified)	?	?	i	18µM*	-12	-9
CC(NO)/C(=N\O)c1cccs1 (stereo unspecified)	?	i	i	3.7µM*	-23	-7
Cc1cccc(C(CC(=O)NCc2ccco2)c2ccccc2)c1O (stereo unspecified)	-41%	i	i	3%	1	/
CCOC(=O)C(=O)NCC(c1cccs1)S(=O)(=O)c1ccc(C)cc1 (stereo unspecified)	-42%	i	i	-1%	-18	-11
CC(=O)Nc1ccc(NC2=C(Cl)C(=O)c3ccccc3C2=O)cc1	5.2µM*	16µM*	?	?	-29	-48
CN(C)C(=O)CSc1nnc(-c2cc(-c3cccs3)nc3ccccc23)o1	?	i	?	10µM*	1	-23
Cc1cccc(N2N=C(C(=O)Nc3nc(C)cs3)CCC2=O)c1	-5%	i	i	1%	5	6
COC(=O)c1sc(N)c(C(=O)OC)c1COC(=O)c1c(C)noc1C	2.9µM*	5.2µM*	5.2µM*	9.2µM*	-18	-1
C=C1C(=O)[C@]23C[C@H]1CCC2[C@]1(C)C(=O)CC[C@@](C)(C(=O)O)C1C[C@@H]3O (stereo partly specified)	/	?	i	/	/	/
CCCCSCCCNC(=O)c1ccc(CS(=O)(=O)c2ccccc2OC)o1	0%	i	i	1%	-16	-1
O=C(NC12CC3CC(CC(C3)C1)C2)c1ccc(Br)o1	3%	i	i	?	0	-12
COc1ccc(CNS(=O)(=O)c2cc3c(cc2C)n(C)c(=O)c(=O)n3C)cc1	/	i	i	/	/	/
O=c1c2c3c(sc2ncn1/N=C/c1ccc([N+](=O)[O-])o1)CCCC3	12µM*	21µM*	21µM*	4.1µM*	-4	-4
O=C(Nc1ccc(Cl)cn1)c1cc2c(s1)-c1ccccc1OC2	?	i	i	?	-8	/

Screens as filed in PubChem BioAssay.
